Structures can show the parent of a compound that is named as a salt.
What was measured:
Details in all cases: 20 µM
[1] = test system: Salmonella enterica typhimurium; assay: growth AUC normalised to DMSO control (fraction of control); higher = less growth inhibition, active = hit call of the paper
Procedure, shortened: (§1)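 Hemin and NAD were added to the medium for Haemophilus parainfluenzae. All pathogens, after two anaerobic passages, were inoculated at a starting OD578 of 0.01 into pre-reduced mGAM plates with 20 μM compound and 1% DMSO under breathable seals, and OD578 was read hourly for 24 h in three biological replicates. AUC of each growth curve was obtained with the trapezoidal rule up to the exponential-to-stationary transition and normalised to DMSO controls from the same plate.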

[2] = test system: Shigella flexneri; assay: as above
Procedure, shortened: as §1

[3] = test system: Vibrio cholerae; assay: as above
Procedure, shortened: as §1

[4] = test system: Yersinia pseudotuberculosis; assay: as above
Procedure, shortened: as §1

[5] = test system: P. vulgatus RND KO; assay: growth AUC normalised to DMSO control (median) (fraction of control); higher = less growth inhibition, active = hit call of the paper
Procedure, shortened: (§2)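 After two overnight anaerobic passages, strains were inoculated at OD578 0.01 into mGAM in 96-well plates containing approved-drug library compounds at 20 μM and 1% DMSO. Growth was followed by reading OD578 hourly for 24 h within an anaerobic incubator. Area under the curve, taken by the trapezoidal rule up to the start of stationary phase, was normalised to same-plate vehicle wells, and the median of three biological replicates is listed.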

[6] = test system: P. vulgatus WT; assay: as above
Procedure, shortened: as §2

[7] = test system: S. enterica typhimurium WT; assay: as above
Procedure, shortened: as §2

[8] = test system: S. enterica typhimurium tolC KO; assay: as above
Procedure, shortened: as §2

Measured: growth AUC normalised to DMSO control
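For growth AUC normalised to DMSO control (median) in this document: active when median AUC fell below 0.1.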

CC(C)NC[C@@H](O)COc1ccc(CC(N)=O)cc1 [(R,+) Atenolol]
inactive: [1] 1.01 | [2] 1.06 | [3] 1.07 | [4] 1.02 | [5] 1.04 | [6] 1.01 | [7] 1.02 | [8] 0.986

CC[C@H]1OC(=O)[C@H](C)[C@@H](O[C@H]2C[C@@](C)(OC)[C@@H](O)[C@H](C)O2)[C@H](C)[C@@H](O[C@@H]2O[C@H](C)C[C@H](N(C)C)[C@H]2O)[C@](C)(O)C[C@@H](C)C(=O)[C@H](C)[C@@H](O)[C@]1(C)O [Erythromycin]
inactive: [7] 0.811
active: [1] 0.74 | [2] 0.6 | [3] 0.0246 | [4] 0.767 | [5] 0.0145 | [6] 0.00909 | [8] 0.00339

CC(CN(C)C)CN1c2ccccc2Sc2ccccc21 (configuration not stated) [Trimeprazine tartrate]
inactive: [1] 0.988 | [2] 0.952 | [3] 0.895 | [4] 0.999 | [5] 0.799 | [6] 0.792 | [7] 1 | [8] 0.972

COC(=O)Nc1nc2cc(Sc3ccccc3)ccc2[nH]1 [Fenbendazole]
inactive: [1] 0.996 | [2] 1.01 | [3] 0.995 | [4] 1.01 | [5] 1.01 | [6] 1.01 | [7] 1.01 | [8] 0.987

OC(Cn1cncn1)(Cn1cncn1)c1ccc(F)cc1F [Fluconazole]
inactive: [1] 1.01 | [2] 1.03 | [3] 1.04 | [4] 1.01 | [5] 1.01 | [6] 1.06 | [7] 1.01 | [8] 1

COc1ccc(C(=O)c2ccccc2)c(O)c1 [Oxybenzone]
inactive: [1] 1.03 | [2] 1.03 | [3] 1 | [4] 1 | [5] 1.05 | [6] 1.06 | [7] 1 | [8] 0.954

C=C1/C(=C\C=C2/CCC[C@]3(C)[C@@H]([C@H](C)/C=C/[C@@H](O)C4CC4)CC[C@@H]23)C[C@@H](O)C[C@@H]1O [Calcipotriene]
inactive: [1] 0.987 | [2] 0.931 | [3] 0.972 | [4] 0.977 | [5] 0.931 | [6] 0.958 | [7] 1.01 | [8] 0.946

O=c1[nH]c(=O)n([C@H]2C[C@H](O)[C@@H](CO)O2)cc1I [Idoxuridine]
active: [1] 0.909 | [2] 0.861
inactive: [3] 0.992 | [4] 0.984 | [5] 1.01 | [6] 1.05 | [7] 0.936 | [8] 0.933

O=C(O)c1cn(C2CC2)c2cc(N3CCNCC3)c(F)cc2c1=O [Ciprofloxacin hydrochloride monohydrate]
inactive: [6] 0.679
active: [1] 0.00833 | [2] 0.0218 | [3] 0.0273 | [4] 0.0762 | [5] 0.0296 | [7] 0.00642 | [8] 0.00798

O=C(O)Cc1sc(-c2ccccc2)nc1-c1ccc(Cl)cc1 [Fentiazac]
inactive: [1] 0.993 | [2] 1.03 | [3] 1 | [4] 1.02 | [5] 0.896 | [6] 0.947 | [7] 1 | [8] 0.98

CC(CCc1ccc(O)cc1)NCCc1ccc(O)c(O)c1 (configuration not stated) [Dobutamine hydrochloride]
inactive: [1] 0.988 | [2] 0.976 | [3] 0.99 | [4] 1 | [5] 0.993 | [6] 0.999 | [7] 1.01 | [8] 0.998

Clc1ccc2nsnc2c1NC1=NCCN1 [Tizanidine hydrochloride]
inactive: [1] 0.977 | [2] 0.988 | [3] 0.993 | [4] 1 | [5] 0.992 | [6] 1 | [7] 1.01 | [8] 0.998

Cc1cccc(C)c1OCC(C)N (configuration not stated) [Mexiletine hydrochloride]
inactive: [1] 1.01 | [2] 1.05 | [3] 1.05 | [4] 1.01 | [5] 1.03 | [6] 1.05 | [7] 1 | [8] 0.999

CCN1C(=O)NC(c2ccccc2)C1=O (configuration not stated) [Ethotoin]
inactive: [1] 0.995 | [2] 0.99 | [3] 0.996 | [4] 0.992 | [5] 1 | [6] 0.993 | [7] 0.987 | [8] 1

CC(C)(Sc1cc(C(C)(C)C)c(O)c(C(C)(C)C)c1)Sc1cc(C(C)(C)C)c(O)c(C(C)(C)C)c1 [Probucol]
inactive: [1] 0.996 | [2] 1.02 | [3] 0.998 | [4] 0.985 | [5] 1 | [6] 0.997 | [7] 1.01 | [8] 1

CC(C)[C@H](N)C(=O)OCCOCn1cnc2c(=O)nc(N)[nH]c21 [Valacyclovir hydrochloride]
inactive: [1] 0.993 | [2] 1.03 | [3] 0.995 | [4] 1.01 | [5] 0.999 | [6] 1.02 | [7] 1 | [8] 1.02

CCN(CC)C(C)CN1c2ccccc2Sc2ccccc21 (configuration not stated) [Ethopropazine hydrochloride]
inactive: [1] 0.972 | [2] 0.999 | [3] 0.918 | [4] 0.995 | [5] 0.272 | [6] 0.246 | [7] 0.993 | [8] 0.951

C=C[C@H]1CN2CC[C@H]1C[C@@H]2[C@@H](O)c1ccnc2ccc(OC)cc12 [Quinidine hydrochloride monohydrate]
inactive: [1] 0.991 | [2] 0.996 | [3] 0.985 | [4] 0.991 | [5] 0.998 | [6] 1.03 | [7] 0.99 | [8] 0.997

C#C[C@]1(O)CC[C@H]2[C@@H]3[C@H](C)CC4=C(CCC(=O)C4)[C@H]3CC[C@@]21C [Tibolone]
inactive: [1] 0.999 | [2] 0.971 | [3] 0.974 | [4] 1 | [5] 0.963 | [6] 0.994 | [7] 1 | [8] 0.986

CCCc1nn(C)c2c(=O)[nH]c(-c3cc(S(=O)(=O)N4CCN(C)CC4)ccc3OCC)nc12 [Sildenafil]
inactive: [1] 1.02 | [2] 1.07 | [3] 1.06 | [4] 1.03 | [5] 1.02 | [6] 1.02 | [7] 1.02 | [8] 1

CC1CS(=O)(=O)CCN1/N=C/c1ccc([N+](=O)[O-])o1 (configuration not stated) [Nifurtimox]
inactive: [1] 0.981 | [2] 0.947 | [4] 0.99 | [7] 0.995 | [8] 0.962
active: [3] 0.00876 | [5] 0.0205 | [6] 0.00686

Nc1nc(N)c2nc(-c3ccccc3)c(N)nc2n1 [Triamterene]
inactive: [1] 0.942 | [2] 1.06 | [3] 0.99 | [4] 0.95 | [5] 0.973 | [6] 0.971 | [7] 0.954 | [8] 0.939

CCCNC(=O)NS(=O)(=O)c1ccc(Cl)cc1 [Chlorpropamide]
inactive: [1] 1 | [2] 1.02 | [3] 1.01 | [4] 0.996 | [5] 1.02 | [6] 1.06 | [7] 1.01 | [8] 1.04

CCCCC(O)c1ccccc1 (configuration not stated) [Fenipentol]
inactive: [1] 0.997 | [2] 0.986 | [3] 1.01 | [4] 0.995 | [5] 1 | [6] 0.988 | [7] 1 | [8] 1

CC(COc1ccccc1)NC(C)C(O)c1ccc(O)cc1 (configuration not stated) [Isoxsuprine hydrochloride]
inactive: [1] 0.979 | [2] 0.989 | [3] 1 | [4] 0.989 | [5] 1.02 | [6] 1.01 | [7] 0.998 | [8] 1

CCN1CCCC1CNC(=O)c1cc(S(=O)(=O)CC)c(N)cc1OC (configuration not stated) [Amisulpride]
inactive: [1] 0.998 | [2] 1 | [3] 1.01 | [4] 0.99 | [5] 1.02 | [6] 1.01 | [7] 1.01 | [8] 0.995

c1cnc(N2CCN(Cc3ccc4c(c3)OCO4)CC2)nc1 [Piribedil]
inactive: [1] 1 | [2] 1.03 | [3] 0.999 | [4] 1.01 | [5] 1.07 | [6] 1.09 | [7] 0.984 | [8] 1

OCCN1CCN(CCCN2c3ccccc3C=Cc3ccccc32)CC1 [Opipramol dihydrochloride]
inactive: [1] 0.981 | [2] 0.962 | [3] 0.961 | [4] 0.996 | [5] 1.01 | [6] 1.01 | [7] 1 | [8] 0.968

Cc1cc(=O)oc2cc(O)ccc12 [Hymecromone]
inactive: [1] 1.01 | [2] 1 | [3] 0.998 | [4] 0.95 | [5] 1.03 | [6] 1.05 | [7] 0.999 | [8] 1.02

NS(=O)(=O)c1cc(C(=O)O)c(NCc2ccco2)cc1Cl [Furosemide]
inactive: [1] 0.996 | [2] 1.01 | [3] 1.01 | [4] 1.01 | [5] 1.05 | [6] 1.06 | [7] 1.02 | [8] 1.02

NC(CO)C(=O)NNCc1ccc(O)c(O)c1O (configuration not stated) [Benserazide hydrochloride]
inactive: [1] 1 | [2] 1 | [3] 1.01 | [4] 0.942 | [5] 0.969 | [6] 0.973 | [7] 0.982 | [8] 1

CCOC(=O)C1=C(C)NC(C)=C(C(=O)OCC)C1c1ccccc1/C=C/C(=O)OC(C)(C)C [Lacidipine]
inactive: [1] 1.01 | [2] 1 | [3] 1.02 | [4] 1.02 | [5] 1.07 | [6] 1.06 | [7] 1 | [8] 1

N[C@@H](Cc1cc(I)c(Oc2cc(I)c(O)c(I)c2)c(I)c1)C(=O)O [(L) Thyroxine]
inactive: [1] 1.01 | [2] 1.02 | [3] 1.03 | [4] 1.02 | [5] 0.994 | [6] 1.06 | [7] 1.02 | [8] 0.983

C[C@]12CC[C@@H]3c4ccc(O)cc4C[C@@H](CCCCCCCCC[S+]([O-])CCCC(F)(F)C(F)(F)F)[C@H]3[C@@H]1CC[C@@H]2O (some centres not stated) [Fulvestrant]
inactive: [1] 1.01 | [2] 1.09 | [3] 1.01 | [4] 0.994 | [5] 1.05 | [6] 1.02 | [7] 1.02 | [8] 0.998

Reference: the supplement of paper PMC12350171
